From the supplement of paper PMC6555819

Columns and labels:
Assay in all cases: PBM binding z-score (relative to random genomic background probes); higher = stronger binding; sequences stand for … in GC…GCGATTGACAGCGTAGAATGAAGG
[1] = test system: PPARg:RXRa DBDmut IVT, anti-RXR (DBD mutation: RXRa K156A/R161A, NR concentration 270 nM, RXRa partner concentration 90 nM)
In short: (§1)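 Probes were double-stranded and carried 34-nt variable regions with direct-repeat seeds, single-nucleotide variants, half-site ablations and random human genomic background sequences, printed on custom Agilent 4×180K protein-binding microarrays. Arrays were incubated 1 h with ligand-free nuclear receptor dimers in PBS pH 7.4, 2% milk, 0.02% Triton X-100, 1 mM DTT, 0.2 mg/mL BSA and 0.4 mg/ml salmon testes DNA. Antibodies against each partner (one per run) detected binding, and scanned fluorescence was regression-normalized. Binding z-scores use the random background probes as reference.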

[2] = test system: PPARg:RXRa IVT, anti-PPARg (NR concentration 270 nM, RXRa partner concentration 90 nM)
In short: as §1

[3] = test system: PPARg DBDmut:RXRa IVT, anti-PPARg (DBD mutation: PPARg1 K132A/R137A, NR concentration 270 nM, RXRa partner concentration 90 nM)
In short: as §1

[4] = test system: PPARg DBDmut IVT, anti-PPARg (DBD mutation: PPARg1 K132A/R137A, NR concentration 270 nM)
In short: as §1

[5] = test system: PPARg homodimer (NR concentration 180 nM)
In short: as §1

[6] = test system: PXR:RXRa (NR concentration 270 nM, RXRa partner concentration 90 nM)
In short: as §1

[7] = test system: PXR homodimer (NR concentration 270 nM)
In short: as §1

[8] = test system: RARa:RXR (NR concentration 270 nM, RXRa partner concentration 90 nM)
In short: as §1

[9] = test system: RARa homodimer (NR concentration 270 nM)
In short: as §1

[10] = test system: RARb:RXRa (NR concentration 270 nM, RXRa partner concentration 90 nM)
In short: as §1

Row | Sequence | PBM binding z-score [1] | PBM binding z-score [2] | PBM binding z-score [3] | PBM binding z-score [4] | PBM binding z-score [5] | PBM binding z-score [6] | PBM binding z-score [7] | PBM binding z-score [8] | PBM binding z-score [9] | PBM binding z-score [10]
1 | GCTCGGAGGACAAGGTCCGAGCTTTGTCCGTAGA | -0.364 | -0.655 | -1.03 | -1.31 | -1.07 | -0.519 | -1.19 | -0.414 | -1.77 | 0.839
2 | ACTATTAGTTAACTTAGGGCAACCGATACGACGC | 0.0765 | 0.837 | 0.677 | 1.02 | 0.328 | 0.418 | 0.13 | 0.582 | 0.421 | 0.959
3 | CTGCCAAGGTGAACAAGGTCGTTGATTACTATTC | 2.22 | 2.18 | -0.417 | -1 | 0.571 | 2.35 | 1.73 | 1.9 | -0.469 | 2.08
4 | ACTAGCAGGCCAAGTTTGGGTCACTCCAACAAAG | 0.7 | 1.34 | -0.265 | -0.469 | 0.235 | 0.603 | -0.498 | 1.4 | -0.0686 | 1.74
5 | AATACAGGGTCATCGGAGGCCAGAGTACGCACAG | 2.24 | 4.03 | 1.88 | 1.83 | 2.39 | 5.97 | 0.898 | 4.9 | 1.32 | 4.47
6 | GCTATTAGTTGAAAGGGCAACCGCATGATTCTCG | 0.567 | 1.26 | -0.261 | -0.166 | 1.06 | 0.577 | 0.17 | 1.39 | 0.567 | 1.71
7 | TATACAGGGTCAAAGGACAGAGTACGAATGTCGA | 2.27 | 4.9 | 3.23 | 2.81 | 2.18 | 3.68 | 1.01 | 4.56 | 1.66 | 4.55
8 | CCTAATGGGCCAAGGTCATTGATCAGTCAAAGCA | 2.35 | 2.59 | -0.175 | -0.521 | 2.49 | 3.83 | 1.87 | 3.77 | 0.774 | 3.59
9 | CATACAGGGTCAGCTAGGCCAGAGTCGGGACGGC | 1.33 | 2.55 | 0.623 | 0.297 | 2.62 | 2.15 | -0.0453 | 3.26 | 0.539 | 4.13
10 | TTACCAAGGTGAGCTGTGGTCGTTGATCCAACTC | 1.27 | 1.57 | 0.175 | 0.327 | -0.41 | 0.219 | -0.79 | -0.0403 | -0.989 | 1.04
11 | GCTTGTATATCAAGGTTAAGAAAGACTAAGCTAA | 0.247 | 0.653 | 0.195 | 0.533 | -0.0686 | 0.625 | -0.223 | 0.967 | 0.663 | 1.03
12 | TTACCGAGGTGAGCTGAGGTCGTTGATCCAACTC | 1.35 | 2.15 | 0.433 | -0.145 | -0.159 | 5.27 | 0.0419 | 2.36 | -0.912 | 1.76
